CYP2C19 inhib: human CYP2C19 inhibition. P33261. CYP2C19 Supersomes, luciferin-H EGE luminescence, 30 min. 96,000 compounds, 21% hits. AID 778. inhibition, % at 5 µM;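 active means CYP2C19 inhibition above a set limit at 5 µM in the primary screen, cut at about 50% in these data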;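 further: plate controls were negative control wells for no effect and 2.5 mM tranylcypromine positive control for full effect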
CYP2C9 activ: CYP2C9 (human) activation; P11712; recombinant CYP2C9, luciferin-H conversion, luminescence; active compounds read high; factor 1 = untreated enzyme, 0 = blocked; activation factor at 5 µM; 96,000 compounds, 1.4% hits;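 active means activation factor of 2 or more for CYP2C9 at a 5 µM dose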;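 further: 0 = sulfaphenazole-blocked wells and 1 = vehicle-only wells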
Target sequence (P11712 whole entry, looked up): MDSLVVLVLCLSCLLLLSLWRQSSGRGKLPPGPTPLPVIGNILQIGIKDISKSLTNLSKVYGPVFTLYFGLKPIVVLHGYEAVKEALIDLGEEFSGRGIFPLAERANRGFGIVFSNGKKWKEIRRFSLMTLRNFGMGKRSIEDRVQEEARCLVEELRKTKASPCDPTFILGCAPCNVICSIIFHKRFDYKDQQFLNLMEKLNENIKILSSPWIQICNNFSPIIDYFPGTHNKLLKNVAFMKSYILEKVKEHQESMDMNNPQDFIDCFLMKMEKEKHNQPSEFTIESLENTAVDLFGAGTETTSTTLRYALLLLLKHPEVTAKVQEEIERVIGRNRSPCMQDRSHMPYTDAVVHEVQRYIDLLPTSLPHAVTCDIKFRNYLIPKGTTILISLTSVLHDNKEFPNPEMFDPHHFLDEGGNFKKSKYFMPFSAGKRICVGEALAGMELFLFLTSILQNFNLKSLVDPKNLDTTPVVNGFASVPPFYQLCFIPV
CYP2C9 inh: blocks human cytochrome P450 2C9; P11712; inhibition, % at 5 µM; CYP2C9 Supersomes, luciferin-H conversion, luminescence; 96,000 compounds, 20% hits;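 active means blocking of liver enzyme CYP2C9 beyond about 50% at 5 µM, limit read from the data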
PLK1 kinase inh: inhibitors of human PLK1 kinase; recombinant PLK1 kinase, TR-FRET peptide phosphorylation; inhibition, % at 10 µM; 97,000 compounds, 0.53% hits; AID 619;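 active means inhibition of 50% or more in the single-concentration screen; inactive means inhibition below 50%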;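 further: 0% = DMSO max control and 100% = H-89 dihydrochloride min control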
PLK1 PBD inh: blocks phosphopeptide binding to human Plk1 polo box domain; Plk1 PBD phosphopeptide binding, fluorescence polarization; inhibition, %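 (tested at about 20 µM)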; 97,000 compounds, 0.13% hits; in the data active means inhibition above about 34%, passing the limit was not always enough
CYP2C19 activ: increases human CYP2C19 enzyme activity; P33261; recombinant CYP2C19, luciferin-H EGE luminescence; active compounds read high; 0 = fully inhibited enzyme, 1 = untreated enzyme; activation factor at 5 µM; 96,000 tested, under 10 active; AID 1025;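 active means activation factor of at least 2 at 5 µM in the primary screen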;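 further: 0 = wells with 2.5 mM tranylcypromine and 1 = vehicle-only wells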
The depositor's hits bear a star; i = inactive; · = no result shown. The list is not random: actives were taken first. Their share in the collection is about 28%.

SMILES	CYP2C19 inhib	CYP2C9 activ	CYP2C9 inh	PLK1 kinase inh	PLK1 PBD inh	CYP2C19 activ
CN(CC(=O)O/N=C(\N)c1cccc([N+](=O)[O-])c1)S(=O)(=O)c1ccccc1	59*	0.9	12	-24	-18	0.4
Cn1c(SCC(=O)Nc2cccc(Br)c2)nnc1-c1cc2ccccc2o1	34	0.6	41	-28	0	0.7
COc1ccc(C(C)C)cc1S(=O)(=O)n1cnc(C)c1	6	1	-1	0	-9	0.9
CN1CCCN(C2C3CC4CC(C3)CC2C4)CC1 (stereo not given)	1	0.9	9	-10	-3	1
CCCCP(=O)(CCCC)Cc1ccccc1O	-9	1.1	-15	-7	1	1.1
COc1ccc(OC)c2sc(NC(=O)C(C)C)nc12	46	0.3	70*	-3	-23	0.5
CCOC(=O)CNC(=O)CSc1nc2cccnc2n1Cc1ccccc1	80*	0.5	47	·	·	0.2
COc1ccc(C(=O)CSC2=C(C#N)C3(CCCCC3)C(C#N)=C(N)N2)cc1	100*	0	98*	-4	10	0
Cc1cc(C#N)c(C)n1-c1cc(C(F)(F)F)ccc1N1CCOCC1	99*	0.7	26	4	-5	0
CCOC(=O)c1c(Nc2ccccc2N)cc(C)nc1C	72*	0.9	6	-9	-15	0.3
CCOc1ccc(S(=O)(=O)N(CC(=O)Nc2cc(C)on2)Cc2ccccc2Cl)cc1	71*	0.2	82*	-4	-3	0.3
COc1ccc(CNc2ccc3cn[nH]c3c2)c(OC)c1OC	98*	0.1	86*	5	3	0
NCCOc1ccccc1-c1ccccc1	57*	0.3	66*	-5	-6	0.4
O=C1CN(C(=O)c2ccco2)C(c2ccccc2)c2cc(Cl)ccc2N1 (stereo not given)	59*	0.3	71*	-14	6	0.4
CCOC(=O)CCc1c(C)c2ccc(OCc3nn[nH]n3)cc2oc1=O	38	0.3	71*	-2	-17	0.6
COc1ccc(CN(CCC#N)C(=S)NC(=O)c2ccccc2)cc1	32	0.1	92*	-18	-3	0.7
CCOc1ccc(N2CC(C(=O)Oc3ccccc3)CC2=O)cc1 (stereo not given)	·	·	·	-5	-33	·
CCn1c2ccccc2c2cc(/C=N/n3cn[nH]c3=S)ccc21	81*	0.7	32	-15	-1	0.2
Cc1cc(C)cc(Oc2cc(NC(=O)c3cn(C)nc3C)cc([N+](=O)[O-])c2)c1	24	0.5	48	-7	-11	0.8
CCOC(=O)c1c(C)c(-c2ccccc2)n(CC(=O)N2CCCC2)c1C	88*	0.6	43	2	1	0.1
Nc1ccc(N2CCCCCC2)cc1	64*	0.8	22	18	-23	0.4
Cc1ccnc(NS(=O)(=O)c2ccc(N)cc2)n1	18	0.8	21	-3	1	0.8
CN1CCN(C2=C(Cl)C(=O)N(c3ccc(Cl)c(Cl)c3)C2=O)CC1	79*	0.6	38	-22	-9	0.2
CCOC(=O)C1=C(C)N(C)C(C)=C(C(=O)OCC)C1c1ccc(C(=O)OC)cc1	99*	0	99*	-5	-7	0
CCOC(=O)C1CCN(Cc2nc3ccc(Cl)cc3n2CCO)CC1	26	0.9	6	-5	5	0.7
SMILES	CYP2C19 inhib	CYP2C9 activ	CYP2C9 inh	PLK1 kinase inh	PLK1 PBD inh	CYP2C19 activ
Cc1ccccc1C(=O)Nc1ccc2c(c1)OCO2	84*	0.6	38	-17	9	0.2
O=C(NCCCN1CCOCC1)C1CC(=O)N(C2CCCCC2)C1 (stereo not given)	40	1	1	3	7	0.6
NC(=O)c1ccsc1NC(=O)c1ccc(S(=O)(=O)N2CCCCC2)cc1	38	0.4	60*	1	-20	0.6
O=C(Nc1ccc(N2CCN(Cc3ccccc3)CC2)cc1)c1cccnc1	10	0.7	30	-14	-7	0.9
Cc1ccn2c(NCc3ccc4c(c3)OCO4)c(-c3ccc(O)cc3)nc2c1	18	0.8	17	-14	-25	0.8
COc1cc(/C=C(\C#N)C(=O)NCC2CCCO2)c([N+](=O)[O-])cc1OC (stereo not given)	11	1.7	-70	-15	12	0.9
COc1ccc(S(=O)(=O)N(Cc2ccc(OC)c(OC)c2)Cc2ccco2)cc1	59*	0.5	46	-4	-7	0.4
CCOC(=O)Cc1c(C)nc2c(-c3cccc(Br)c3)c[nH]n2c1=O	15	0.3	74*	·	·	0.9
CCn1c(=O)n(CC(=O)NC2CCCC(C)C2C)c(=O)c2ccccc21 (stereo not given)	29	1.1	-5	-8	-13	0.7
CC1CC(C)CN(C(=O)Cn2c(=O)n(CCCCC(=O)NC3CCCC3)c(=O)c3ccccc32)C1 (stereo not given)	33	0.3	74*	2	5	0.7
Cc1noc(C)c1COC(=O)CCCc1nc2ccccc2s1	41	0.5	51*	-11	13	0.6
CC(=O)c1c(N2CCN(Cc3ccc4c(c3)OCO4)CC2)nc(=S)n(-c2ccccc2)c1C	-7	0.8	24	-4	-16	1.1
COC(=O)c1ccccc1S(=O)(=O)N(Cc1cc2ccc(OC)cc2[nH]c1=O)CC1CCCO1 (stereo not given)	38	0.1	90*	·	·	0.6
O=C(CSc1cn(CCNC(=O)c2cccs2)c2ccccc12)NCc1ccccc1	86*	0	98*	-5	7	0.1
COc1ccc(OC)c(C(=O)CSc2nnc(-c3cccnc3)n2C)c1	72*	1.1	-12	-8	10	0.3
Cc1cccc(C)c1NC(=S)NC(=O)CCc1ccccc1	50*	0.7	32	-17	23	0.5
COc1ccc2c(c1)C(c1ccc([N+](=O)[O-])cc1)=NNC(c1ccco1)=N2	36	0.7	26	-10	31	0.6
O=S(=O)(N/N=C\c1c(F)cccc1Cl)c1ccc(Cl)cc1	81*	0.4	64*	-5	6	0.2
COc1ccccc1NC(=O)CSc1nc2ccccc2c(=O)n1CCNC(C)=O	33	0.5	49	3	-9	0.7
COc1ccc2c(c1)C1NC(=S)N[C@@](C)(O2)C1C(=O)Nc1ccccc1 (stereo not given in full)	-14	1.1	-10	-2	-19	1.1
Clc1ccc(-c2nnc3n2CCCCC3)cc1	9	1.1	-12	4	18	0.9
CCOC(=O)c1ccc(N2C(=O)C3ON(c4ccccc4)C(c4ccco4)C3C2=O)cc1 (stereo not given)	0	0.7	26	-8	-5	1
Cc1ccc2cc3c(NC(=O)c4ccco4)nn(CC(C)C)c3nc2c1	4	1	2	-11	-16	1
